Results as given in PubChem BioAssay AID1159580 (chemical genetic matrix, 2015).
About 2,000 (36%) of roughly 5,500 compounds were called active. Another 18% or so got no clear call; they are omitted. Rule as the data show it: active = normalized growth mostly below about 0.91 (no sharp cut-off); inconclusive = no clear call, values can overlap the other calls; inactive = mostly above about 0.92. Some of the results follow.

Experiment: chemical genetic growth profiling, strain panel (AID 1159580);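 also: tested at 20 µM; growth read once vehicle control cultures reached saturation at 30 °C; 1 = growth at the plate median or of vehicle wells; lower values mean less growth of the strain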
Conditions: growth OD

Measured: normalized growth

C=C1[C@H]2CC[C@@]3(C)[C@H](c4ccoc4)OC(=O)C[C@]13O[C@H]1C[C@H](O)C(C)(C)[C@H](CC(=O)OC)[C@]12C
inactive: S. cerevisiae deletion strains, locus YJR066W, strain TOR1, active compounds read low 0.936 | S. cerevisiae deletion strains, locus YJR075W, strain HOC1, active compounds read low 0.994 | S. cerevisiae deletion strains, locus YKL009W, strain mrt4, active compounds read low 0.997 | S. cerevisiae deletion strains, locus YKL068W, active compounds read low 1.02 | S. cerevisiae deletion strains, locus YKL085W, strain MDH1 (second series), active compounds read low 1 | S. cerevisiae deletion strains, locus YKL085W, strain MDH1, active compounds read low 1 | S. cerevisiae deletion strains, locus YKL160W, strain elf1, active compounds read low 0.998 | S. cerevisiae deletion strains, locus YKR001C, strain vps1, active compounds read low 1.01 | S. cerevisiae deletion strains, locus YKR026C, strain gcn3, active compounds read low 1.02 | S. cerevisiae deletion strains, locus YKR091W, strain srl3, active compounds read low 1.02 | S. cerevisiae deletion strains, locus YLL001W, strain dnm1, active compounds read low 1.01 | S. cerevisiae deletion strains, locus YLL026W, active compounds read low 1.01 | S. cerevisiae deletion strains, locus YLL041C, strain sdh2, active compounds read low 1.01 | S. cerevisiae deletion strains, locus YLR027C, strain aat2, active compounds read low 1.01 | S. cerevisiae deletion strains, locus YLR039C, strain RIC1, active compounds read low 0.969 | S. cerevisiae deletion strains, locus YLR058C, strain SHM2, active compounds read low 1.01 | S. cerevisiae deletion strains, locus YLR102C, strain apc9, active compounds read low 1.01 | S. cerevisiae deletion strains, locus YLR113W, strain HOG1, active compounds read low 1.04 | S. cerevisiae deletion strains, locus YLR221C, strain rsa3, active compounds read low 1.03 | S. cerevisiae deletion strains, locus YLR258W, strain gsy2, active compounds read low 1 | S. cerevisiae deletion strains, locus YLR262C, strain YPT6 (second series), active compounds read low 0.994 | S. cerevisiae deletion strains, locus YLR262C, strain YPT6, active compounds read low 0.938 | S. cerevisiae deletion strains, locus YLR268W, strain sec22, active compounds read low 1.01 | S. cerevisiae deletion strains, locus YLR320W, strain mms22, active compounds read low 1.03 | S. cerevisiae deletion strains, locus YLR342W, strain FKS1, active compounds read low 1.02 | S. cerevisiae deletion strains, locus YLR357W, strain rsc2, active compounds read low 1.03 | S. cerevisiae deletion strains, locus YLR370C, strain arc18, active compounds read low 1 | S. cerevisiae deletion strains, locus YLR371W, strain rom2, active compounds read low 1.02 | S. cerevisiae deletion strains, locus YLR384C, strain iki3, active compounds read low 1.01 | S. cerevisiae deletion strains, locus YLR418C, strain cdc73, active compounds read low 0.997 | S. cerevisiae deletion strains, locus YML016C, strain PPZ1, active compounds read low 1 | S. cerevisiae deletion strains, locus YML032C, strain rad52, active compounds read low 1.01 | S. cerevisiae deletion strains, locus YML120C, strain ndi1, active compounds read low 0.998 | S. cerevisiae deletion strains, locus YML124C, strain tub3, active compounds read low 1.02 | S. cerevisiae deletion strains, locus YMR058W, strain fet3, active compounds read low 1.05 | S. cerevisiae deletion strains, locus YMR078C, strain ctf18, active compounds read low 1.02 | S. cerevisiae deletion strains, locus YMR125W, strain sto1, active compounds read low 1 | S. cerevisiae deletion strains, locus YMR129W, active compounds read low 1.01 | S. cerevisiae deletion strains, locus YMR205C, strain PFK2, active compounds read low 1.01 | S. cerevisiae deletion strains, locus YMR223W, strain ubp8, active compounds read low 1.01 | S. cerevisiae deletion strains, locus YMR231W, strain pep5, active compounds read low 1.01 | S. cerevisiae deletion strains, locus YMR263W, strain SAP30, active compounds read low 1.01 | S. cerevisiae deletion strains, locus YMR307W, strain GAS1, active compounds read low 1.03 | S. cerevisiae deletion strains, locus YNL067W, strain RPL9B, active compounds read low 1 | S. cerevisiae deletion strains, locus YNL071W, strain lat1, active compounds read low 1.01 | S. cerevisiae deletion strains, locus YNL153C, strain GIM3, active compounds read low 1.01 | S. cerevisiae deletion strains, locus YNL183C, strain NPR1, active compounds read low 0.943 | S. cerevisiae deletion strains, locus YNL209W, strain ssb2, active compounds read low 1.04 | S. cerevisiae deletion strains, locus YNL233W, strain BNI4, active compounds read low 0.988 | S. cerevisiae deletion strains, locus YNL248C, strain rpa49, active compounds read low 1.05 | S. cerevisiae deletion strains, locus YNL250W, strain rad50, active compounds read low 1.01 | S. cerevisiae deletion strains, locus YNL271C, strain bni1, active compounds read low 0.995 | S. cerevisiae deletion strains, locus YNL298W, strain CLA4, active compounds read low 1.02 | S. cerevisiae deletion strains, locus YNL307C, strain MCK1, active compounds read low 1.02 | S. cerevisiae deletion strains, locus YNL322C, strain KRE1 (second series), active compounds read low 1.02 | S. cerevisiae deletion strains, locus YNL322C, strain KRE1, active compounds read low 1 | S. cerevisiae deletion strains, locus YNR049C, strain mso1, active compounds read low 1.02 | S. cerevisiae deletion strains, locus YNR052C, strain pop2, active compounds read low 1.02 | S. cerevisiae deletion strains, locus YOL006C, strain TOP1, active compounds read low 1 | S. cerevisiae deletion strains, locus YOL012C, strain htz1 0.768 | S. cerevisiae deletion strains, locus YOL147C, strain pex11, active compounds read low 1.02 | S. cerevisiae deletion strains, locus YOR001W, strain rrp6, active compounds read low 1.03 | S. cerevisiae deletion strains, locus YOR061W, strain CKA2, active compounds read low 1 | S. cerevisiae deletion strains, locus YOR069W, strain VPS5, active compounds read low 1 | S. cerevisiae deletion strains, locus YOR070C, strain gyp1, active compounds read low 1.03 | S. cerevisiae deletion strains, locus YOR080W, strain dia2, active compounds read low 1.02 | S. cerevisiae deletion strains, locus YOR083W, strain WHI5, active compounds read low 0.999 | S. cerevisiae deletion strains, locus YOR106W, strain vam3, active compounds read low 0.998 | S. cerevisiae deletion strains, locus YOR136W, strain idh2, active compounds read low 1.02 | S. cerevisiae deletion strains, locus YOR144C, strain elg1, active compounds read low 1.02 | S. cerevisiae deletion strains, locus YOR184W, strain ser1, active compounds read low 1.02 | S. cerevisiae deletion strains, locus YOR231W, strain MKK1, active compounds read low 0.985 | S. cerevisiae deletion strains, locus YOR265W, strain rbl2, active compounds read low 1 | S. cerevisiae deletion strains, locus YOR270C, strain vph1, active compounds read low 1.01 | S. cerevisiae deletion strains, locus YOR290C, strain snf2, active compounds read low 0.974 | S. cerevisiae deletion strains, locus YOR316C, strain cot1, active compounds read low 1.02 | S. cerevisiae deletion strains, locus YPL051W, strain arl3, active compounds read low 1.02 | S. cerevisiae deletion strains, locus YPL078C, strain atp4, active compounds read low 0.985 | S. cerevisiae deletion strains, locus YPL106C, strain sse1, active compounds read low 1 | S. cerevisiae deletion strains, locus YPL240C, strain hsp82, active compounds read low 1.01 | S. cerevisiae deletion strains, locus YPL256C, strain CLN2, active compounds read low 0.981 | S. cerevisiae deletion strains, locus YPR119W, strain clb2, active compounds read low 1.01 | S. cerevisiae deletion strains, locus YPR141C, strain kar3, active compounds read low 1.02 | S. cerevisiae deletion strains, locus YPR163C, strain tif3, active compounds read low 1.01 | S. cerevisiae deletion strains, locus YPR167C, strain met16, active compounds read low 1.02 | S. cerevisiae deletion strains, strain wtn01, active compounds read low 1.01 | S. cerevisiae strains, strain wild type, active compounds read low 1.01
